Only some compounds are listed: those with a hit (about 2.2% of all), similar ones and a draw of the others.
miR122 inh – miR-122 inhibition in Huh7 cells; Huh7 miR-122 Renilla luciferase sensor, 48 h; neutral wells = 0, positive control = 100; AID 602342; activation (reporter increase), % at 12.5 µM; 340,000 compounds, 0.3% hits;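 active = mean replicate activation score at least 90 and every replicate individually at or above 90; inconclusive = only one of the two criteria met; inactive = neither criterion met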;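 note: higher luciferase means less miR-122 activity so hits act as miR-122 inhibitors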
C2C12 statin – suppressors of simvastatin-induced myotoxicity in C2C12 myotubes | ATP luminescence, 48 h; scaled: DMSO 0, geranylgeraniol control 100 | rescue of ATP level, % at 7.49 µM | 330,000 compounds, 0.78% hits | AID 602340;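 active = mean ATP rescue above about 67%, or every replicate alone reaching that limit, limit read from the data, passing the limit was not always enough; inconclusive = no clear call, values can overlap the other calls; inactive = mean under the limit and some replicate under it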;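 note: myotubes were challenged with 10 µM simvastatin during compound exposure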
PvdQ acylase – blocks Pseudomonas aeruginosa PvdQ acylase activity. AID 488965. purified PvdQ acylase, fluorescence plate reader. inhibition, % at 10 µM. 340,000 compounds, 0.063% hits; in the data active = inhibition above about 30%, passing the limit was not always enough; inconclusive = no clear call, values can overlap the other calls
PGC1a acetyl inh – PGC1a acetylation modulation, inhibitor mode; U2OS PGC1a acetylation, AlphaScreen anti-acetyl-lysine; with virally co-expressed GCN5 acetyltransferase; inhibition, % at 15.6 µM; 350,000 compounds, 0.17% hits;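 active = every replicate shows inhibition of at least 40%; inconclusive = mean inhibition at least 40% but some replicate below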
DENV2 CPE – inhibitors of DENV2 cytopathic effect | 350,000 compounds, 1.7% hits | CPE inhibition, % at 9.99 µM | DENV2-infected cells, cytopathic effect rescue, plate reader; in the data active = CPE inhibition above about 20%, passing the limit was not always enough; inconclusive = no clear call, values can overlap the other calls; tested in BHK-21 cells
Of the large screens only hits and unclear results are named; the others gave an inactive call.

C[C@H](NC(=O)C1CCN(S(=O)(=O)c2ccccc2)CC1)C(=O)NCc1ccc(F)cc1	none (no result: miR122 inh)
Cc1ccc(S(=O)(=O)N(C)C[C@@H]2OCCCC[C@H](C)Oc3ccc(NC(=O)Nc4ccccc4)cc3C(=O)N([C@@H](C)CO)C[C@@H]2C)cc1	none (no result: C2C12 statin, PvdQ acylase)
O=C(Nc1ccc2c(c1)[C@H]1C[C@H](CC(=O)N3CCCCC3)O[C@@H](CO)[C@H]1O2)c1cccnc1	none (no result: PvdQ acylase)
CN1CCN(CC(=O)n2c3c(c4ccccc42)CCCC3)CC1	none (no result: PGC1a acetyl inh, DENV2 CPE)
COc1ccc(NC(=O)CC2C(=O)NCCN2C(=O)c2ccc(Cl)cc2)cc1 (stereo not given)	C2C12 statin 101
O=C1NC(c2ccccc2Cl)Nc2ccccc21 (stereo not given)	none (no result: DENV2 CPE)
COc1ccc(S(=O)(=O)N(C)C[C@@H]2Oc3ccc(NC(=O)Nc4c(C)noc4C)cc3C(=O)N([C@@H](C)CO)C[C@@H]2C)cc1	none (no result: PvdQ acylase)
CS(=O)(=O)N1[C@@H](CO)[C@@H](c2ccccc2)C12CN(C(=O)C1CC1)C2	none (no result: miR122 inh, C2C12 statin, PvdQ acylase)
CO[C@H]1CN(C)C(=O)c2ccc(NC(C)=O)cc2OC[C@@H](C)NC[C@@H]1C	none (no result: PvdQ acylase)
CC(Sc1nc2ncc(Cl)cc2[nH]1)C(=O)Nc1ccc(C(N)=O)cc1 (stereo not given)	DENV2 CPE 118
COc1ccc2c3c(n(C)c2c1)[C@@H](CO)N(C(=O)c1cccnc1)CC31CCN(S(=O)(=O)c2ccccc2)CC1	DENV2 CPE 39 (no result: miR122 inh, C2C12 statin, PvdQ acylase)
C[C@@H]1CN([C@@H](C)CO)C(=O)c2cccc(NS(=O)(=O)c3cccs3)c2O[C@H]1CN(C)C(=O)Nc1ccc(C(F)(F)F)cc1	none (no result: PvdQ acylase)
COc1ccc(CN(C)C[C@H]2OCCCC[C@@H](C)Oc3ccc(N(C)C)cc3C(=O)N([C@@H](C)CO)C[C@@H]2C)cc1	none (no result: PvdQ acylase)
O=c1[nH]c(N2CCOCC2)nc2c1CCCC2	C2C12 statin 117 (no result: DENV2 CPE)
COc1ccc2c3c(n(C)c2c1)[C@H](CO)NCC31CN(C(=O)c2ccc(F)cc2)C1	DENV2 CPE 69 (no result: miR122 inh, C2C12 statin, PvdQ acylase)
C#CCSc1nnc(-c2ccc([N+](=O)[O-])cc2)o1	none
Cc1ccc(OCc2ccc(-c3ccccc3)cc2)c([N+](=O)[O-])n1	DENV2 CPE 36 (no result: C2C12 statin)
COc1ccc(NC(=O)N(C)C[C@H]2Oc3ccc(NC(=O)Cn4cnnn4)cc3CC(=O)N([C@H](C)CO)C[C@@H]2C)cc1	none (no result: PvdQ acylase)
COc1ccc(-c2noc(CCCC(=O)NCCc3ccccc3)n2)cc1OC	C2C12 statin 150.9 (no result: DENV2 CPE)
CN(CC(=O)Nc1ccccc1Br)c1ncnc2sccc12	none
COc1ccc(OC)c(S(=O)(=O)N2CCC(C(=O)Nc3ccccc3)CC2)c1	C2C12 statin 91
COc1ccc(N(C(=O)c2snc(C(N)=O)c2N)C(C(=O)NC2CCCC2)c2ccc3ncccc3c2)cc1 (stereo not given)	none
COc1ccc(-c2ccc([C@H]3[C@@H](CO)N4CCCCN(CC5CCOCC5)C[C@H]34)cc2)cc1	DENV2 CPE 33.1 (no result: PvdQ acylase)
COc1cccc(-c2cnc3c(c2)C(=O)N([C@H](C)CO)C[C@H](C)[C@H](CN(C)C(=O)CN(C)C)O3)c1	none (no result: PvdQ acylase)
O=C(C1CC1)N1[C@@H]2CNc3ccccc3[C@@H]2[C@@H]1CO	none (no result: PvdQ acylase, DENV2 CPE)
Cc1cc(C2=NNC(=NCCc3ccccc3)SC2)c(C)n1-c1c(C)n(C)n(-c2ccccc2)c1=O	PGC1a acetyl inh 63 (no result: C2C12 statin)
COCCNC(=O)C[C@@H]1CC[C@@H]2[C@@H](COc3ccc(NC(=O)C4CCOCC4)cc3C(=O)N2C)O1	DENV2 CPE 21.1 (no result: PvdQ acylase)
O=C(CCn1cncn1)N1CCCC(N2CCN(c3ccc(F)cc3)CC2)C1 (stereo not given)	DENV2 CPE 43
CCC(C(=O)c1ccc(O)cc1)c1ccccc1 (stereo not given)	none (no result: DENV2 CPE)
COc1ccc(S(=O)(=O)Nc2ccc3c(c2)C(=O)N([C@@H](C)CO)C[C@H](C)[C@@H](CN(C)C(=O)Cc2ccccc2)OCCCC[C@H](C)O3)cc1	DENV2 CPE 68 (no result: C2C12 statin, PvdQ acylase)
Nc1nc(F)nc2c1ncn2[C@@H]1O[C@H](CO)[C@@H](O)[C@@H]1O	none
O=S(=O)(/N=C(/Nc1ccc(Cl)c(S(=O)(=O)N2CCOCC2)c1)c1ccc(F)cc1)c1ccccc1	miR122 inh 121
COCc1cn(CC[C@@H]2CC[C@H](NC(=O)Nc3ccc(C(F)(F)F)cc3)[C@H](CO)O2)nn1	none (no result: miR122 inh, PvdQ acylase)
C[C@@H]1CN([C@@H](C)CO)C(=O)c2cc(NS(=O)(=O)c3cn(C)cn3)ccc2O[C@H]1CN(C)Cc1ccccc1	none (no result: PvdQ acylase, PGC1a acetyl inh)
C=CCC(NC(=O)c1ccc(C#N)cc1)C(=O)NCCC (stereo not given)	DENV2 CPE 49 (no result: miR122 inh, PGC1a acetyl inh)
C[C@@H]1CCCCO[C@@H](CN(C)C(=O)Nc2ccc3c(c2)OCO3)[C@H](C)CN([C@H](C)CO)C(=O)c2cc(NC(=O)Nc3cccc4ccccc34)ccc2O1	none (no result: miR122 inh, C2C12 statin, PvdQ acylase)
CCOC(=O)[C@@H]1[C@H]2COc3ccc(Br)cc3[C@@H]2N2C(=O)N(c3ccc(F)cc3)C(=O)[C@@]12C	none
Cc1noc(C)c1NC(=O)N(C)C[C@H]1Oc2c(NC(=O)Nc3cccc4ccccc34)cccc2C(=O)N([C@H](C)CO)C[C@H]1C	none (no result: PvdQ acylase)
Cn1cnc(S(=O)(=O)N[C@@H]2C=C[C@@H](CC(=O)NCC3CC3)O[C@H]2CO)c1	DENV2 CPE inconclusive (no result: PvdQ acylase)
CC(C)[C@H](NC(=O)C1CCCC1)C(=O)N1CCC[C@H]1C(=O)NCc1ccccc1	none (no result: miR122 inh, C2C12 statin, PvdQ acylase, PGC1a acetyl inh)
Cc1ccc(-c2ccccc2[C@@H]2[C@H](C#N)N(C(=O)Cc3cccnc3)[C@H]2CO)cc1	DENV2 CPE 25.6 (no result: miR122 inh, C2C12 statin, PvdQ acylase)
CCOC(=O)N1CCC(C(=O)NNC(=O)c2ccc(Cl)cc2Cl)CC1	DENV2 CPE 45
CCn1c(CSc2nc3ccccc3[nH]2)n[nH]c1=S	C2C12 statin 101
Cc1ccc(S(=O)(=O)N[C@@H]2CC[C@H](CCn3cc(C(C)C)nn3)O[C@H]2CO)cc1	none (no result: miR122 inh, PvdQ acylase)
CC(C)(C)NC(=O)C(c1cccc2ccccc12)n1c(=O)c(-c2ccccc2)nc2ccccc21 (stereo not given)	DENV2 CPE 27 (no result: miR122 inh, C2C12 statin, PvdQ acylase, PGC1a acetyl inh)
C[C@@H]1CCCCO[C@H](CN(C)C(=O)Cc2ccccc2)[C@H](C)CN([C@@H](C)CO)C(=O)c2cc(NS(=O)(=O)c3ccc(Cl)cc3)ccc2O1	none (no result: C2C12 statin, PvdQ acylase)
O=C(c1ccccc1)N1CC[C@H]2[C@H](CO)Nc3ccc(C#Cc4ccccc4F)cc3[C@H]21	DENV2 CPE 32 (no result: miR122 inh, C2C12 statin, PvdQ acylase)
COc1cccc(-n2nnnc2SCC(=O)NCCc2ccccc2)c1	C2C12 statin 102 (no result: DENV2 CPE)
COc1ccc(C(=O)N2CCNC(=O)C2CC(=O)Nc2cccc(Cl)c2Cl)cc1 (stereo not given)	DENV2 CPE 89 (no result: PGC1a acetyl inh)
COc1cccc(-n2nnnc2SCC(=O)NCCc2ccc(OC)c(OC)c2)c1	none (no result: miR122 inh, C2C12 statin)
O=C(NCc1ccc(F)cc1)[C@@H]1[C@@H](CO)[C@@H]2Cn3c(cccc3=O)[C@H]1N2C(=O)c1cnccn1	none (no result: PvdQ acylase, PGC1a acetyl inh)
COc1cccc(CNC(=O)C[C@H]2CC[C@H]3[C@@H](COc4ccc(NC(C)=O)cc4C(=O)N3C)O2)c1	DENV2 CPE 28 (no result: miR122 inh, C2C12 statin, PvdQ acylase)
CCCCc1c(-c2ccccc2OC)ncn1CCc1ccccc1Cl	DENV2 CPE 32 (no result: miR122 inh, C2C12 statin, PvdQ acylase, PGC1a acetyl inh)
CNC(=O)NC(=O)COC(=O)c1n[nH]c2ccccc12	none
O=C(CC(c1ccccc1)c1ccco1)N1CCOCC1 (stereo not given)	C2C12 statin 128 (no result: DENV2 CPE)
C[C@@H]1CN([C@@H](C)CO)C(=O)c2cc(NC(=O)Cc3ccccc3)ccc2O[C@@H](C)CCCCO[C@@H]1CN(C)C(=O)Nc1ccc2c(c1)OCO2	none (no result: miR122 inh, C2C12 statin, PvdQ acylase)
NC(=O)c1nsc(C(=O)N(c2ccccc2)C(C(=O)NC2CCCC2)c2ccc3ncccc3c2)c1N (stereo not given)	DENV2 CPE 39.1 (no result: miR122 inh, PGC1a acetyl inh)
C[C@H]1CN([C@@H](C)CO)C(=O)Cc2cc(N(C)C)ccc2O[C@H]1CN(C)S(=O)(=O)c1ccccc1	none (no result: PvdQ acylase)

Compound activity from PubChem.
